Sa growth inh: S. aureus growth inhibition at 42 and 30 °C, primary screen, LtaS inhibitor project, RN4220, two temperatures | OD600, 20 h, 42 °C; active compounds read low | relative growth, % (test concentration not listed) | actives 0.53% (n = 170,000);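 active = relative growth at most 50% at the other temperature and 20+ points below 30 °C, or under 10% at both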
S aureus helic: inhibitors of S. aureus replicative helicase, primary screen, biochemical, fluorescence unwinding readout; AID 485395, 2010; purified S. aureus helicase, fluorescence unwinding assay; actives 0.05% (n = 120,000); replicative DNA helicase (DnaC/DnaB), Staphylococcus aureus; inhibition, % (test concentration not listed); in the data active = inhibition above about 25%, passing the limit was not always enough;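 also: 0% = mean of negative control wells and 100% = mean of positive control wells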
Numbers without * were called inactive; x = not tested or not shown; ! = a repeat was not active. The list is not random: actives were taken first. Their share in the collection is about 0.52%.

SMILES	Sa growth inh	S aureus helic
CCOc1cc(/C=C2/SC(=S)N(C(CC)C(=O)O)C2=O)ccc1O (stereo not given)	79.8	-2.0
O=C(NCCc1nc2ccccc2[nH]1)c1ccccc1	111.9	-12.0
Cn1nc(-c2ccc(F)cc2)nc2c(=O)n(C)c(=O)nc1-2	0.2*	-132.0
Nc1nnc(SCC(=O)NC(=O)C2COc3ccccc3O2)s1 (stereo not given)	114.0	2.0
O=C(NC(=S)Nc1ccccc1)c1ccco1	114.2	2.0
COC(=O)C(N)Cc1c[nH]c2ccccc12 (stereo not given)	93.6	-18.0
CN(C)c1ccc(C=Nc2ccc(C(=O)O)cc2)cc1	105.2	-20.0
CCc1[nH]c(=S)c(C#N)c(-c2ccccc2)c1C(=O)OC	122.5	2.0
O=c1cc(-c2ccccc2)[nH]n1-c1nc2ccccc2[nH]1	7.5*	17.0
O=C(OCc1csc(-c2ccccc2)n1)c1ccccc1	94.6	-6.0
CN1CCN(c2c(F)cc3c(=O)c(C(=O)O)cn4c3c2SCC4)CC1	-0.4*	x
O=S(=O)(NCC(c1cccs1)N1CCc2ccccc21)c1ccccc1 (stereo not given)	88.5	11.0
COc1ccc(CCN(C)C(=O)COc2ncnc3ccccc23)cc1OC	81.1	-2.0
CCc1c(C)sc2c1CCN(Cc1ccc(C#N)cc1)C2c1ccccc1 (stereo not given)	30.3	x
CCC(=O)Nc1nnc(-c2ccco2)o1	90.3	3.0
CN(C)c1ccc(C(=C2C=CC(=[N+](C)C)C=C2)c2ccc(N(C)C)cc2)cc1	171	x
O=S(=O)(Cc1noc(-c2cc(Cl)cc(Cl)c2)n1)c1ccc(Cl)cc1	96.3	8.0
CN(C(=O)C1CC1)c1nnc(-c2ccc(F)cc2)s1	88.7	3.0
COC(=O)/C=c1\sc2nc3cc(Cl)c(Cl)cc3n2c1=O	115.1	x
O=C(COC(=O)CC1CCCC1)Nc1nnc(-c2ccccc2)o1	21.3	2.0
COc1ccc(-c2nc(N)sc2-c2ccccc2)cc1	x	16.0
Oc1cccc(N=Cc2ccc(N3CCOCC3)cc2)c1	80.6	-9.0
Cc1cc(=O)n(-c2nc3ccccc3[nH]2)[nH]1	8.3*!	7.0
CCCN(Cc1nnc(-c2ccccc2Cl)o1)C(=O)Cc1coc2cc(OC)ccc12	94.8	12.0
COc1ccc(Nc2cc(C)c(C#N)c3nc4ccccc4n23)cc1	93.0	8.0
SMILES	Sa growth inh	S aureus helic
N#Cc1c2ncnc(-c3ccccc3)c2n2ccccc12	98.8	-105.0
FC(F)(F)c1ccc2nc(SCc3ccc(Br)cc3)[nH]c2c1	6.8*	x
Cc1cccc(OC(=O)c2cc(-c3ccc4c(c3)OCCO4)on2)c1	1.8*	x
FC(F)(F)c1cc(NC(=S)NC2CCCCC2)cc(C(F)(F)F)c1	7.4*	x
COc1ccccc1C(=O)NCCCc1nc2ccccc2[nH]1	109.9	14.0
O=C(CCSc1ccc(C(F)(F)F)cc1)c1ccco1	124	x
O=C(Cc1coc2ccc3ccccc3c12)Oc1ccc(-c2nnco2)cc1	96.5	15.0
Cc1oc2c(c1C(=O)NC1CCCC1)C(=O)c1ccccc1C2=O	3.9*	10.0
CCN1CCN(c2ccc(Nc3ccnc4cc5ccccc5cc34)cc2)CC1	98.4	48.0*
O=S(=O)(c1ccc2ccccc2c1)N1CCN(Cn2[nH]c(-c3cccs3)nc2=S)CC1	42.1	21.0
CCCCCCNC(=O)n1cc(F)c(=O)[nH]c1=O	1.1*	x
O=C(OCc1nc2ccsc2c(=O)[nH]1)c1ccc(N2CCCC2=O)cc1	85.8	9.0
CC(=O)N1CCN(C(=O)Nc2c[nH]c3ccccc23)CC1	6.1*	10.0
O=S(=O)(Nc1ccc(Cl)cc1OC(F)(F)F)C(F)(F)F	9.5*	19.0
COc1cccc(-c2nnc(NC(=O)c3ccc(S(=O)(=O)N4CCCCC4C)cc3)o2)c1 (stereo not given)	2.4*	4.0
O=C(NCCN1CCOCC1)Nc1c[nH]c2ccccc2c1=O	95.8	11.0
Cc1ccccc1NS(=O)(=O)c1ccc(-n2c(=O)n(C)n(C)c2=O)cc1	123.0	13.0
Cc1nc2ccccc2n1C1CCN(C(=O)NC2CCCCC2)CC1	102.2	0.0
N#CC(C#N)=NNc1ccc(SC(F)F)cc1	0.9*	30.0
O=C1c2cccc3cccc(c23)N1CN1CCCCC1	94.3	-11.0
Cc1c(Sc2ccc(Cl)cc2)cnn1C(=O)NC(C)C	99.3	x
Cc1ccccc1NC1SC(=O)N(Cc2ccccc2)C1=O (stereo not given)	88.3	-12.0
C#CCNCc1ccccc1	111.0	3.0
Cc1ccccc1CS(=O)(=O)c1ncc(Cl)c(C(=O)Nc2nnc(C(C)C)s2)n1	5.7*	x
O=C1NC(=O)c2ccc3c4c(ccc1c24)C(=O)N(c1ccccc1)C3=O	5.5*	24.0
SMILES	Sa growth inh	S aureus helic
O=c1c(=NNc2ccccc2)c(=O)c2ccccc12	99.4	x
CS(=O)(=O)C1=NN2C(=N)/C(=C\c3ccc(-c4ccc(Cl)cc4)o3)C(=O)N=C2S1	41.5	-15.0
Oc1ccccc1-c1cc(C(F)(F)C(F)F)no1	1.5*	-15.0
C[n+]1ccc(/C=C/c2ccc3c(c2)OCO3)c2ccccc21	0.0*	-33.0
O=S(=O)(c1ccccc1)c1nc(N2CCCc3ccccc32)sc1Cl	101.9	10.0
Nc1ccc2c3c(cccc13)C(=O)N(c1ccccc1)C2=O	95.2	-127.0
Cc1ccc(CN(C)c2nc(-c3cccnc3)nc3sc4c(c23)CCCC4)o1	2.1*	-6.0
CSc1sc(-c2ccccc2)c2[n+]1CC(=O)N2	x	-13.0
COc1ccc(-c2nc3c(=O)n(C)c(=O)nc-3n(C)n2)cc1OC	52.9	-1.0
CN1C=C/C(=C\c2cc[n+](C)c3ccccc23)c2ccccc21	0.6*	86.0*
O=C(Nc1c[nH]c2ccccc12)N1CCCc2ccccc21	37.1	11.0
Oc1c(C(c2ccc(F)cc2)N2CCCCC2)ccc2cccnc12 (stereo not given)	102.6	-10.0
Cc1occc1C(=O)Nc1cc(C(C)(C)C)on1	114.9	-1.0
CCC1C(=O)NCCN1C(=O)c1ccc(C)c(I)c1 (stereo not given)	93.8	-5.0
Cc1ccc(-n2c(=O)c3oc4ccccc4c3n(CC(=O)NC(C)(C)C)c2=O)cc1	111.7	5.0
Cc1ccc(NC(=O)COC(=O)C2(CC(=O)N3CCOCC3)CCCC2)cc1C	89.8	14.0
Oc1c(CN2CCc3ccccc3C2)cc(Cl)c2cccnc12	x	-12.0
Cc1cccc(OC(=O)c2cc(-c3ccc4c(c3)OCCO4)on2)c1C	0.1*	x
CCC(=O)Nc1nnc(-c2ccc3c(c2)CCCC3)o1	-0.4*	-4.0
C[n+]1ccc(/C=C/c2ccccc2F)c2ccccc21	6.9	25.0
Cc1c(C(=O)OCc2nc(-c3cccc(Cl)c3)no2)sc2nc3n(c(=O)c12)CCC3	97.4	6.0

Screening data: PubChem BioAssay, ICCB-Longwood Screening Facility, Harvard Medical School
